Target: Tumor necrosis factor receptor superfamily member 10B (Homo sapiens) (UniProt O14763)
Sequence (O14763 whole entry, looked up): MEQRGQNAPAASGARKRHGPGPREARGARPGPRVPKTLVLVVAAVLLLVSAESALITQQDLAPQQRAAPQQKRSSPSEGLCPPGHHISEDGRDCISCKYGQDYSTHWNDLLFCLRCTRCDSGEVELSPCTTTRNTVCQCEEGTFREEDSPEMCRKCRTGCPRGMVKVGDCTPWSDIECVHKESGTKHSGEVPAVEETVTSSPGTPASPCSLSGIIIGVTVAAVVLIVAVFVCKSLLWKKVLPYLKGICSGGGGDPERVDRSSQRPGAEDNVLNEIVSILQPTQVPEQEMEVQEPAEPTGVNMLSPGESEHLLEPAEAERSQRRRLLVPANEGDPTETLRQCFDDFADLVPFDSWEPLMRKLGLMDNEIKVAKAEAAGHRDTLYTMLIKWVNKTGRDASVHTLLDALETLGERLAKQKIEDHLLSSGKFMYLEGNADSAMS
Assay: viability loss of caspase-8 NB7 cells with TRAIL – with/without TRAIL, luminescence panel, confirmation (AID 651596)
Conditions: NB7 neuroblastoma + caspase-8, TRAIL sensitization, NB7 Caspase-8, with TRAIL, mean of runs, at 10 µM, stronger effect = higher value
In the case of CCOc1ccc(/C=C/C(=O)c2c(O)cc(C)oc2=O)cc1, the activity is reported as 74.8%. O=C(/C=C/c1cccc(F)c1)N1CCc2ccccc21 gave an activity of 55.1%. COc1cccc(Nc2nc(N)nc(CCl)n2)c1 gave an activity of 98.4%. COc1ccc2c(=O)cc(-c3ccccc3)n(C)c2c1 gave an activity of 56.4%. Compound O=C(CCl)N(O)c1ccc(C=Cc2ccccc2)cc1 has an activity of 40%. Work on O=C(NC(=S)Nc1ccccn1)c1ccc(-c2ccccc2)cc1 yielded an activity of 76.3%. CC(C)(C)OC(=O)NCc1ccc(NC(=O)c2nc[nH]c2C(=O)NCCCNC(=O)c2[nH]cnc2C(=O)Nc2ccc(CNC(=O)OC(C)(C)C)cc2)cc1 gave an activity of 87.7%. O=C1c2ccccc2S(=O)(=O)c2cc(N3CCOCC3)ccc21 gave an activity of 73.2%. O=C1CCCCC(=O)[C@H](OC(=O)c2ccccc2)C[C@H](c2ccccc2)O1 gave an activity of 2.17%. Work on COc1ccc(Cn2c(SCc3cc(C)ccc3C)nc3cc(OC)c(OC)cc3c2=N)cc1 yielded an activity of 94.9%. For O=C(N/N=C/c1cccc(O)c1)c1ccc2c(c1)OCCO2, the activity was 93.8%. With CSc1nnc(NC(=O)c2nc(S(=O)(=O)Cc3ccccc3)ncc2Cl)s1 the activity was 83.6%. Work on C=C(C)CSc1nnc2n(Cc3ccccc3)c(=O)c3c4c(sc3n12)CCC4 yielded an activity of 90.4%. In the case of Cn1c(/C=C/c2ccc([N+](=O)[O-])o2)nc2ccccc2c1=O, the activity is reported as 50.8%. Work on O=C(/C=C/c1ccccc1Cl)Nc1cccc(O)c1 yielded an activity of 61.3%. COC(=O)c1ccc2c(c1)C(C)(C)C(/C=C/c1ccc(O)cc1)=[N+]2C gave an activity of 43.9%. With CCOc1ccc(N/C=C/C(=O)c2ccccc2)c([N+](=O)[O-])c1 the activity was 92.7%. Work on O=C(CCl)N(c1ccccc1)c1c[nH]c2ccccc12 yielded an activity of 99.5%. Work on CCOC(=O)c1ccc(NC(=O)c2ccc(C)c(S(=O)(=O)N3CCOCC3)c2)cc1 yielded an activity of 79.3%. Compound Cc1ccc(NC(=S)c2nc3ccccc3s2)cc1 has an activity of 30.7%. O=C(CCl)Nc1ccccc1C(=O)Nc1ccc2c(c1)OCO2 gave an activity of 74.1%. N#Cc1ccc(C(=O)Nc2nc(-c3cccs3)c(C(=O)C(F)(F)F)s2)cc1 showed an activity of 36.9%.

System: not listed separately
Assay: as above
Conditions: NB7 neuroblastoma + caspase-8, without TRAIL, NB7 Caspase-8, without TRAIL, mean of runs, at 10 µM
O=C(Nc1cccc(-n2cnnn2)c1)c1ccc(C(F)(F)F)cc1 showed an activity of 10.3%. In the case of COC(=O)c1ccc(NC(=O)C(=O)c2cccn2C)cc1, the activity is reported as 51.2%. Cc1cc(C)c2c(=N)c3ccccc3n(CCCCCCCCn3c4ccccc4c(=N)c4c(C)cc(C)nc43)c2n1 showed an activity of 98.7%. With COc1cc(/C=C/c2nc3ccccc3c(=O)[nH]2)ccc1OC(F)F the activity was 54.7%. CCCCNC(=O)c1ccc(Cn2c(=S)[nH]c3c([nH]c4ccc(OC)cc43)c2=O)cc1 showed an activity of 63.2%. Work on COc1cccc(C(=O)Nc2ccc(NC(=O)C(C)(C)C)cn2)c1 yielded an activity of 83%. Work on CS(=O)(=O)Nc1cccc(NC(=O)C2Cc3c(-c4ccco4)ccnc3O2)c1 (configuration not stated) yielded an activity of 27.8%. Oc1ccccc1-c1cc(-c2ccccc2)no1 showed an activity of 37.7%. Compound O=C(Nc1cccc(-c2ccc(N3CCCCC3)nn2)c1)C(F)(F)F has an activity of 95.2%. For CCOc1cccc(C(=O)Nc2ccc3[nH]ncc3c2)c1, the activity was 67%. For COc1ccc(C(=O)Nn2c(SCC(=O)N3CCC(C)CC3)nc3ccccc3c2=O)cc1, the activity was 67.2%. For C/C(=N\Nc1nc2ccccc2[nH]1)c1ccccn1, the activity was 68.5%. For O=C(N/N=C/c1ccc([N+](=O)[O-])o1)c1cc(-c2ccc(-c3ccccc3)cc2)nc2ccccc12, the activity was 89.3%. Work on Nc1nc2ccccc2n1C(=O)c1ccc(F)cc1 yielded an activity of 91%. Compound COc1ccc(-c2cc3nc[nH]c(=O)c3s2)cc1 has an activity of 58.2%. With COc1ccc(C(=O)Nc2nc3ccccc3[nH]2)cc1 the activity was 95.1%. Nc1cc2sc(-c3ccc(C(=O)O)cc3)nc2cc1Cl showed an activity of 42.5%. With CCn1cc(Cl)c(C(=O)Nc2ccc3c(c2)OCCO3)n1 the activity was 34.1%. With CCOc1ccc(/C=C/C(=O)c2c(O)cc(C)oc2=O)cc1 the activity was 77.8%. Compound O=C(/C=C/c1cccc(F)c1)N1CCc2ccccc21 has an activity of 52.8%. For COc1cccc(Nc2nc(N)nc(CCl)n2)c1, the activity was 92%. Work on COc1ccc2c(=O)cc(-c3ccccc3)n(C)c2c1 yielded an activity of 60.1%. Work on O=C(CCl)N(O)c1ccc(C=Cc2ccccc2)cc1 yielded an activity of 53.7%. In the case of O=C(NC(=S)Nc1ccccn1)c1ccc(-c2ccccc2)cc1, the activity is reported as 72.8%. Compound CC(C)(C)OC(=O)NCc1ccc(NC(=O)c2nc[nH]c2C(=O)NCCCNC(=O)c2[nH]cnc2C(=O)Nc2ccc(CNC(=O)OC(C)(C)C)cc2)cc1 has an activity of 69.1%. With O=C1c2ccccc2S(=O)(=O)c2cc(N3CCOCC3)ccc21 the activity was 73.9%. O=C1CCCCC(=O)[C@H](OC(=O)c2ccccc2)C[C@H](c2ccccc2)O1 gave an activity of 2.2%. Compound COc1ccc(Cn2c(SCc3cc(C)ccc3C)nc3cc(OC)c(OC)cc3c2=N)cc1 has an activity of 97.8%. With O=C(N/N=C/c1cccc(O)c1)c1ccc2c(c1)OCCO2 the activity was 90.7%. For CSc1nnc(NC(=O)c2nc(S(=O)(=O)Cc3ccccc3)ncc2Cl)s1, the activity was 77.9%. C=C(C)CSc1nnc2n(Cc3ccccc3)c(=O)c3c4c(sc3n12)CCC4 showed an activity of 90%. Cn1c(/C=C/c2ccc([N+](=O)[O-])o2)nc2ccccc2c1=O showed an activity of 73.9%. O=C(/C=C/c1ccccc1Cl)Nc1cccc(O)c1 showed an activity of 42.2%. For COC(=O)c1ccc2c(c1)C(C)(C)C(/C=C/c1ccc(O)cc1)=[N+]2C, the activity was 76.1%. With CCOc1ccc(N/C=C/C(=O)c2ccccc2)c([N+](=O)[O-])c1 the activity was 89.7%. Work on O=C(CCl)N(c1ccccc1)c1c[nH]c2ccccc12 yielded an activity of 99%. CCOC(=O)c1ccc(NC(=O)c2ccc(C)c(S(=O)(=O)N3CCOCC3)c2)cc1 showed an activity of 69.1%. Cc1ccc(NC(=S)c2nc3ccccc3s2)cc1 showed an activity of 33.8%. For O=C(CCl)Nc1ccccc1C(=O)Nc1ccc2c(c1)OCO2, the activity was 73.8%. With N#Cc1ccc(C(=O)Nc2nc(-c3cccs3)c(C(=O)C(F)(F)F)s2)cc1 the activity was 37%.

From PubChem BioAssay
